Most compounds without a hit are left out; they make up all but 1.8% or so of the library.
HttQ103 aggreg: mutant huntingtin aggregation inhibition. hit rate 1.1% among 220,000. Potency, µM (doses to about 46.1 µM), for inactives: at the top dose activity change, negative = inhibition, hits mostly inhibitors. PC12 HttQ103-GFP aggregates, Acumen cytometry, 40 h; note: % is set by controls: 0 for no effect and ±100 for the full control effect; nearly all actives have a fitted effect of over 60% in size
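Using laser scanning cytometry, GFP-positive aggregates were counted after lysis of PC12 cells induced with 100 nM tebufenozide to express HTT exon 1 Q103–GFP. Compounds were tested in titration.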
L3MBTL1 inh: inhibitors of human L3MBTL1 | Q9Y468 | AlphaScreen L3MBTL1–H3K9me1 peptide binding | Potency, µM (top dose mostly 57.1 µM), for inactives: at the top dose activity, negative = inhibition, actives largely listed as inhibitors | hit rate 0.66% among 230,000 | AID 485360; note: % is set by controls: 0 for no effect and ±100 for the full control effect; nearly all actives have a fitted effect of over 60% in size
Target sequence (Q9Y468 whole entry, looked up): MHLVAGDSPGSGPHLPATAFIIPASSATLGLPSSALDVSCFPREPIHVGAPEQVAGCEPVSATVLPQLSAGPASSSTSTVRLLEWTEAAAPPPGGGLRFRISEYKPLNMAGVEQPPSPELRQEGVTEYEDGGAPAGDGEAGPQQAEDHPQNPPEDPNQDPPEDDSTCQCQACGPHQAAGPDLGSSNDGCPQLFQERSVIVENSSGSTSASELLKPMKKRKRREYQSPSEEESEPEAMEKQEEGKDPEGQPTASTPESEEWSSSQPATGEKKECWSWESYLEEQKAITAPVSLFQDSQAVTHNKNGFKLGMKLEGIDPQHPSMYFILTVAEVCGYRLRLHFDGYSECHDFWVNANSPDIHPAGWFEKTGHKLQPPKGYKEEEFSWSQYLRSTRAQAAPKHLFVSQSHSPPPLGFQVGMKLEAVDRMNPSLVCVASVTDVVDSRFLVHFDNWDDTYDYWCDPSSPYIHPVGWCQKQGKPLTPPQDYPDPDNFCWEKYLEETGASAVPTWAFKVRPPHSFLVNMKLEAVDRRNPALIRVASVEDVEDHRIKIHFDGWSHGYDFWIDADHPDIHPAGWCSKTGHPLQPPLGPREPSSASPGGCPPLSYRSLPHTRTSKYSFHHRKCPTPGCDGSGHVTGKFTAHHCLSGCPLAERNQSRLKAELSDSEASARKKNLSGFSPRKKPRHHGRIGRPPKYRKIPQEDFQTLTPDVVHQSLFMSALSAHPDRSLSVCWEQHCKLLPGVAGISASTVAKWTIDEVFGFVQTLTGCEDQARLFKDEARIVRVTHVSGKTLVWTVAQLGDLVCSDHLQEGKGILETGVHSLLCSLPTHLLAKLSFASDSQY
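Displacement of a biotinylated histone H3(1-15) peptide monomethylated at Lys9 (75 nM) from L3MBTL1 (50 nM) was measured by AlphaScreen after a 30 min room-temperature compound incubation; cefsulodin titration served as intraplate control.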
HTT cytoprotect: Huntington cell model cytoprotection by ATP luminescence. Potency, µM (titrated, usually from 56.4 µM), inactives show cytoprotection (ATP increase), most hits filed as activators. PC12 HTT-Q103 induced, cytoprotection, ATP luminescence, 40 h. hit rate 0.14% among 230,000; note: % of control where 0% means no effect; nearly all actives have a fitted effect of over 45% in size
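PC12 cells stably carrying ecdysone-inducible Htt exon 1 (Q103)–GFP were induced with 100 nM tebufenozide (final) alongside library compounds in a dose series. Cytoprotection was scored as retained ATP by ATPlite luminescence.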
JMJD2E inh: inhibitors of human JMJD2E histone demethylase. B2RXH2. JMJD2E catalytic domain, FDH-coupled NADH fluorescence (FDH is formaldehyde dehydrogenase). Potency, µM (series often up to 57.1 µM), for inactives: top-dose activity change, negative = inhibition, most hits filed as inhibitors. hit rate 1.6% among 230,000; active = well fitted inhibition curve with a large enough effect, not every such curve was filed as active; inconclusive = small, poorly fitted or top-dose-only effect, or another doubt; inactive = no such curve, though single readings can be large or run the other way;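 note: 0% = wells with enzyme and -100% = buffer wells without enzyme; nearly all actives have a fitted effect of over 50% in size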
An asterisk follows results filed as active; ? = inconclusive; / = no result given; [ ] = dose if it differs, or a comment. Unless noted, calls come from the whole dose curve; as a rule, active = well fitted curve in the direction sought with a large enough effect; inconclusive = small, poorly fitted or top-dose-only effect, or another doubt; inactive = no such curve, though single readings can be large; an effect the other way counts as inactive or inconclusive. Potency is the fitted concentration of half-maximal effect.

SMILES	HttQ103 aggreg	L3MBTL1 inh	HTT cytoprotect	JMJD2E inh
C=CCOC(=O)C(C(C)=O)C(NC(=O)OC)c1ccc(F)cc1 (stereo not drawn)	/	/	2%[10 µM]	/
O=c1c(CN2CCN(c3ccccn3)CC2)coc2ccccc12	-4%	-1%	-26%[0.074 µM]	2%
O=S(=O)(O)NC1CCCCC1	-14%	/	?	/
CN(C)c1ncnc2ccc(-c3ccccc3C(F)(F)F)cc12	/	/	-6%	/
CCCC(=O)OCCNc1cc(Sc2nccn2C)c2nonc2c1[N+](=O)[O-]	11µM*	-1%	-26%[10 µM]	-1%
CCc1cc2c(nc1CC)CCN(CC/C(C)=N/O[C@@H](C)CN1CCCCc3nc(C)c(C)cc31)C2	/	/	9%[10 µM]	/
CCC1=C[C@@H]2CN(C1)Cc1c([nH]c3ccccc13)[C@@](C(=O)OC)(c1cc3c(cc1OC)N(C)[C@@H]1[C@@](O)(C(=O)OC)[C@H](OC(C)=O)[C@]4(CC)C=CCN5CC[C@]31[C@@H]54)C2	5.6µM*	/	-98%	/
O=C(Nc1cc(Cl)ccc1O)c1snnc1-c1ccccc1	16µM*	0%	-67%	2%
CCOC(=O)N/N=C1/C[C@@H](O)[C@@H](O)[C@@H]2[C@@H]3C(=O)N(C[C@@H]4CCCO4)C(=O)[C@H]3CC[C@@H]12	/	/	-49%[10 µM]	/
Fc1ccc(NC(=S)NNc2ncc(C(F)(F)F)cc2Cl)c(F)c1	7.9µM*	-3%[11.4 µM]	-96%	-6%
CN(C(=O)c1ccccc1C(=O)O)C1CC(C)(C)NC(C)(C)C1	/	/	18%	/
CN1CCC[C@@H]1c1cccnc1.O=C(O)c1ccccc1O.O=C([OH2+])c1ccccc1O.O=C([OH2+])c1ccccc1O.O=C([OH2+])c1ccccc1O.[Cu]	/	/	-9%[10 µM]	/
Oc1ccc2ccccc2c1N=Nc1ccc(F)cc1	-6%[9.22 µM]	?	8%[10 µM]	5%
C/C(=N/Nc1cc(-c2ccccc2)nc(-c2ccccc2)n1)c1ccc(O)cc1	35µM*	-15%	12%[10 µM]	?
N#C/C(=C\c1cccnc1)C(=O)Nc1ccccc1	0%	10%	9%[10 µM]	?
Cc1c(C(=O)OCC(C)C)[nH]c2c1C(=O)CC(c1ccco1)C2 (stereo not drawn)	?	?	-34%	-14%
FC(F)(F)C(F)(F)C(F)(F)C(F)(F)C(F)(F)C(F)(F)C(F)(F)C(F)(F)Br	12%	/	-19%	/
Cc1cc(C(=O)N/N=C/c2cc(Br)cc([N+](=O)[O-])c2O)c2ccccc2n1	?	?	31%[10 µM]	6.3µM*
COC1CCC(C(=O)c2ccc3nc4c(cc3c2)CCCO4)CC1 (stereo not drawn)	/	/	-111%	3%
O=C(/C(=C/c1ccc(Cl)cc1)c1nc2ccccc2[nH]1)c1ccccc1	5µM*	-2%	-71%	2%
COCOc1ccc(OC)cc1C(=O)/C=C/c1ccc(OC)c(Br)c1	/	/	-46%	-12%
O=C(CC(NCc1ccccn1)C(=O)O)Nc1ccccc1Cl (stereo not drawn)	11%	20µM*	15%[10 µM]	11%
C=C(C(C)=O)C(O)c1ccccc1 (stereo not drawn)	/	/	-26%	2%
CC(Cc1ccc(O)c(O)c1)C(C)Cc1ccc(O)c(O)c1 (stereo not drawn)	-14%	/	?	22µM*
O=C(Nc1ccncc1)c1ccc2ncsc2c1	/	-3%	/	/
SMILES	HttQ103 aggreg	L3MBTL1 inh	HTT cytoprotect	JMJD2E inh
Cc1cc(Sc2ncnc(N)c2[N+](=O)[O-])ncn1	4.5µM*	8%	7%[10 µM]	-6%
CCOC(=O)N1CCC(Nc2ncnc3c2cnn3-c2ccc(C)cc2C)CC1	13µM*	5%	-11%	-7%
C(=C\c1ccco1)/c1ccc2ccccc2n1	-9%[9.22 µM]	14µM*	13%[10 µM]	?
O=c1c(-c2cc(F)cc(F)c2)nc2cnc(N3CCOCC3)nc2n1CCc1ccccc1	/	/	-12%	/
CC(C)=CCC1C(=O)N(c2ccccc2)N(c2ccccc2)C1=O	20%	/	73%	/
COc1ccc(/C(C)=N/NC(=O)c2cccc(S(=O)(=O)N3CCCC3)c2)c(O)c1	/	6.3µM*	/	/
C=CCn1c(COc2ccccc2)nnc1SC(C)C(=O)N/N=C/c1cc(Cl)ccc1O (stereo not drawn)	10µM*	/	-41%	?
CCCCC[C@H](O)/C=C/C1=C(C/C=C\CCCC(=O)O)C(=O)CC1	/	/	?	5%
CCOC(=O)c1c(C)oc2c1c(C=NCc1ccccn1)c(O)c1ccccc12	?	?	-2%[10 µM]	4µM*
Cc1cccc(CSC(Nc2ccc(F)cc2)=C(C#N)C#N)c1	4.5µM*	-7%	-18%[10 µM]	10%
CCN(CC)c1ccc(Nc2nc(N3CCOCC3)c3ccccc3n2)cc1	7.9µM*	/	-4%	-13%
COc1ccc(-n2c(=O)c(-c3ccc(Cl)cc3)nc3cnc(N4CCNCC4)nc32)cc1	/	/	-26%	/
N#Cc1cccc(-c2nc(NCc3ccccc3)c3ccccc3n2)c1	/	/	0%	/
CCOC(=O)c1ccc(COC(=O)CCc2nc3ccccc3[nH]c2=O)o1	2.8µM*	2%[11.4 µM]	-7%[10 µM]	?
O=S(=O)(Nc1ccc(Cc2ccncc2)cc1)c1ccc(Cl)c(Cl)c1	11µM*	-2%	-60%	7%
O=c1c(-c2ccc(Cl)cc2)nc2cnc(N3CCNCC3)nc2n1Cc1cccs1	/	/	24%	/
Cc1cc(Nc2cccc(F)c2)nc(-c2ccccc2O)n1	25µM*	9%	-21%	?
CC(=O)Nc1c([N+](=O)[O-])cc2[nH]c(=O)[nH]c2c1[N+](=O)[O-]	25%	-7%	-2%[10 µM]	25µM*
FC(F)(F)c1ccccc1-c1nccc(NCCN2CCOCC2)n1	/	/	9%	/
CN(C)c1ncc2nc(CCc3ccccc3)c(=O)n(CCC#N)c2n1	/	/	-20%	/
CCC(=O)NC(c1cccs1)c1cc([N+](=O)[O-])c2cccnc2c1OC (stereo not drawn)	/	-19%	/	/
CC(C)CC(NC(=O)C(COC(C)(C)C)NC(=O)C(Cc1ccc(O)cc1)NC(=O)C(CO)NC(=O)C(Cc1c[nH]c2ccccc12)NC(=O)C(Cc1cnc[nH]1)NC(=O)C1CCC(=O)N1)C(=O)NC(CCCN=C(N)N)C(=O)N1CCCC1C(=O)NNC(N)=O (stereo not drawn)	8%	/	6%	/
CS(=O)(=O)N(CCC#N)Cc1ccc(/C=C2\C(=O)Nc3ccccc32)o1	11µM*	-1%	-39%	-6%
COC(=O)/C=C/S(=O)(=O)c1ccc(NC(C)=O)cc1	10µM*	-4%	-141%	5%
CCCCNc1nc(C)nc2c1nc(-c1ccccc1)n2C(C)CCCN(CC)CC (stereo not drawn)	/	/	-83%	?
Cc1nc2c(O)cccc2c(=O)[nH]1	/	/	-2%	13µM*
CC1(C)Oc2ccc3ccc(=O)oc3c2C(N2CCCCC2)C1O (stereo not drawn)	-5%	/	3%	?
O=C1C[C@H]2OCC=C3CN4CC[C@@]5(C(=O)O)[C@H](N1)[C@H]2[C@H]3C[C@H]45	/	/	-9%[10 µM]	/
N/C(=N\OC(=O)C(c1ccccc1)c1ccccc1)c1cccnc1	0.71µM*	20%	12%	3%
COc1cc(/C=C2/CC/C(=C/c3ccc(O)c(OC)c3)C2=O)ccc1O	-2%[9.22 µM]	-14%	1%[10 µM]	11µM*
